Source: ChEMBL document CHEMBL2218924, “A broad activity screen in support of a chemogenomic map for kinase signalling research and drug discovery” (Biochem J, 2013)

Legend:
[1] = molecular target: Ribosomal protein S6 kinase beta-1 (Homo sapiens) (UniProt P23443); conditions: at 1 µM
[2] = molecular target: Ribosomal protein S6 kinase beta-1 (Homo sapiens) (UniProt P23443); conditions: at 10 µM
[3] = molecular target: Serine/threonine-protein kinase Nek6 (Homo sapiens) (UniProt Q9HC98); conditions: at 1 µM
[4] = molecular target: Serine/threonine-protein kinase Nek6 (Homo sapiens) (UniProt Q9HC98); conditions: at 10 µM
[5] = molecular target: Serine/threonine-protein kinase Nek7 (Homo sapiens) (UniProt Q8TDX7); conditions: at 1 µM
Serine/threonine-protein kinase Nek7 (Homo sapiens), sequence (Q8TDX7 whole entry, looked up): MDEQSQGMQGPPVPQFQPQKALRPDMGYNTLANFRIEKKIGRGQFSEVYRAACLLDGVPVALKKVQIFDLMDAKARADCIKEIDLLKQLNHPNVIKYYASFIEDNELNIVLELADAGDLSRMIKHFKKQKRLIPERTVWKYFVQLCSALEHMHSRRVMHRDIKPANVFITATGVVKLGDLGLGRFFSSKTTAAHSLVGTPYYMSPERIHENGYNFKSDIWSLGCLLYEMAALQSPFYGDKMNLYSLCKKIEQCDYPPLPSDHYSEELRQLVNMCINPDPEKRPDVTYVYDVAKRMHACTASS

[6] = molecular target: Serine/threonine-protein kinase Nek7 (Homo sapiens) (UniProt Q8TDX7); conditions: at 10 µM
[7] = molecular target: T1, Serine/threonine-protein kinase NLK (Homo sapiens) (UniProt Q9UBE8); conditions: at 1 µM
T1 sequence (whole entry): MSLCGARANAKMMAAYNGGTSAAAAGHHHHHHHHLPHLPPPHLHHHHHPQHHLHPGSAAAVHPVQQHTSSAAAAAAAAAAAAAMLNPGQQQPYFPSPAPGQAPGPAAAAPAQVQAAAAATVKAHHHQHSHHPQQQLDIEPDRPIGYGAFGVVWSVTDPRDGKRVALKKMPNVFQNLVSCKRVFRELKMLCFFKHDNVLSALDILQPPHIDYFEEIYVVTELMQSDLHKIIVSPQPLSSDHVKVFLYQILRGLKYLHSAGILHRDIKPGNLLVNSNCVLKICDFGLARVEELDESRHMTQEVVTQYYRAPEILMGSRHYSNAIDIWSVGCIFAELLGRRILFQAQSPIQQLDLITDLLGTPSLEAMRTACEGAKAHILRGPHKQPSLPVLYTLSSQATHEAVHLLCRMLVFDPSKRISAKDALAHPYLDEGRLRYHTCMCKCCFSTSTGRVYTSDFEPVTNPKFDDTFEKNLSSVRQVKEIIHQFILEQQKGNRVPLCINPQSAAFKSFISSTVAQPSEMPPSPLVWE

[8] = molecular target: T1, Serine/threonine-protein kinase NLK (Homo sapiens); conditions: at 10 µM
[9] = molecular target: Serine/threonine-protein kinase PAK 2 (Homo sapiens) (UniProt Q13177); conditions: at 1 µM
Serine/threonine-protein kinase PAK 2 (Homo sapiens), sequence (Q13177 whole entry): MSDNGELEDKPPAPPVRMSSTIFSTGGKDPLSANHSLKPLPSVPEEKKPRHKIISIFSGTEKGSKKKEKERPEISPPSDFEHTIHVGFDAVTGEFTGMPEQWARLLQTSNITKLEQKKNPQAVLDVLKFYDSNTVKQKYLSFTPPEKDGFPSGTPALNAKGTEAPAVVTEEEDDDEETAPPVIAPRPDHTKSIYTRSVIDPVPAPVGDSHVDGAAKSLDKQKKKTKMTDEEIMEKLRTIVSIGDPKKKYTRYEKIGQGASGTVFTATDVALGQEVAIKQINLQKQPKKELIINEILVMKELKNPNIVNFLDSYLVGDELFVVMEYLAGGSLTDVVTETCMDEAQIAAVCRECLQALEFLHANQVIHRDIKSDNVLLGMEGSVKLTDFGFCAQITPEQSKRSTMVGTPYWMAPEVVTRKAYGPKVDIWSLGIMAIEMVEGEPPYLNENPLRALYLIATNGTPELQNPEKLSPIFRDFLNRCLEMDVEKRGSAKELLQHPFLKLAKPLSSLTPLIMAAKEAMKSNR

[10] = molecular target: Serine/threonine-protein kinase PAK 2 (Homo sapiens) (UniProt Q13177); conditions: at 10 µM
[11] = molecular target: Serine/threonine-protein kinase PAK 4 (Homo sapiens) (UniProt O96013); conditions: at 1 µM
Serine/threonine-protein kinase PAK 4 (Homo sapiens), sequence (O96013 whole entry, looked up): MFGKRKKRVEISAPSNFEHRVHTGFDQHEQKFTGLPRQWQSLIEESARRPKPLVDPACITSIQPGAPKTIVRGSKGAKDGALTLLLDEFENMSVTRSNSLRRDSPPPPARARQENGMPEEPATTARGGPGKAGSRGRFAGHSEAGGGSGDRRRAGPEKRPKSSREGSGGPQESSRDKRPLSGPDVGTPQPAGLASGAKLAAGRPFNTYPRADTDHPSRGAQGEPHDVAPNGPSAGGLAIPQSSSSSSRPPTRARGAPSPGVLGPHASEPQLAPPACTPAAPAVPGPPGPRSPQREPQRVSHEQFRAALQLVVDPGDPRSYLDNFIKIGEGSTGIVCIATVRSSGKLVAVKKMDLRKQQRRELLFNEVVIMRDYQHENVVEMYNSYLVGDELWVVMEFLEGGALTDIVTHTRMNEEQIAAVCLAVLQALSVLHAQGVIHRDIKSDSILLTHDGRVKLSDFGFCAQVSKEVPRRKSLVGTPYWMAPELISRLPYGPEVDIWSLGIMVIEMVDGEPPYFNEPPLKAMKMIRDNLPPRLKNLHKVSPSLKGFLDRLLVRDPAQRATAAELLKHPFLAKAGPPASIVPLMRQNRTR

[12] = molecular target: Serine/threonine-protein kinase PAK 4 (Homo sapiens) (UniProt O96013); conditions: at 10 µM
[13] = molecular target: Serine/threonine-protein kinase PAK 5 (Homo sapiens) (UniProt Q9P286); conditions: at 10 µM
[14] = molecular target: Serine/threonine-protein kinase PAK 6 (Homo sapiens) (UniProt Q9NQU5); conditions: at 1 µM
Serine/threonine-protein kinase PAK 6 (Homo sapiens), sequence (Q9NQU5 whole entry, looked up): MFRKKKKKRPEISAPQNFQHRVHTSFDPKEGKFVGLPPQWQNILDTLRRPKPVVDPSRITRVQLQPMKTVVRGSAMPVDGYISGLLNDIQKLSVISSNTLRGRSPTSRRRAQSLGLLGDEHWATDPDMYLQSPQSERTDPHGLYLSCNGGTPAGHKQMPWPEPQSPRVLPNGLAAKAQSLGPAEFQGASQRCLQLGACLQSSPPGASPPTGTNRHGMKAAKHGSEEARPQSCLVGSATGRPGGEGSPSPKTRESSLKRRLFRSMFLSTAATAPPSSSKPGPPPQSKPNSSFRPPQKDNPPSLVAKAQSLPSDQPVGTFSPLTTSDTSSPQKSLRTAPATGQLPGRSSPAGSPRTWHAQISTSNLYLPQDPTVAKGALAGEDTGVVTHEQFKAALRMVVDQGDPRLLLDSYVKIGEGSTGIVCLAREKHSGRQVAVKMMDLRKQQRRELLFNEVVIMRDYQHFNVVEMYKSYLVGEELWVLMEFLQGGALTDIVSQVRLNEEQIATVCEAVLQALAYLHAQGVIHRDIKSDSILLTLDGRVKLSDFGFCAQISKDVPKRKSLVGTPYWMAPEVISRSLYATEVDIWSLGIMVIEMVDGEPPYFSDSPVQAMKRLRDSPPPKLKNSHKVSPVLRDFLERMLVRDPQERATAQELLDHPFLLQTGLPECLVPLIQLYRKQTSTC

[15] = molecular target: Serine/threonine-protein kinase PAK 6 (Homo sapiens) (UniProt Q9NQU5); conditions: at 10 µM
[16] = molecular target: Activated CDC42 kinase 1 (Homo sapiens) (UniProt Q07912); conditions: at 10 µM
[17] = molecular target: ALK tyrosine kinase receptor (Homo sapiens) (UniProt Q9UM73); conditions: at 1 µM
ALK tyrosine kinase receptor (Homo sapiens), sequence (Q9UM73 19-1620 limits assumed): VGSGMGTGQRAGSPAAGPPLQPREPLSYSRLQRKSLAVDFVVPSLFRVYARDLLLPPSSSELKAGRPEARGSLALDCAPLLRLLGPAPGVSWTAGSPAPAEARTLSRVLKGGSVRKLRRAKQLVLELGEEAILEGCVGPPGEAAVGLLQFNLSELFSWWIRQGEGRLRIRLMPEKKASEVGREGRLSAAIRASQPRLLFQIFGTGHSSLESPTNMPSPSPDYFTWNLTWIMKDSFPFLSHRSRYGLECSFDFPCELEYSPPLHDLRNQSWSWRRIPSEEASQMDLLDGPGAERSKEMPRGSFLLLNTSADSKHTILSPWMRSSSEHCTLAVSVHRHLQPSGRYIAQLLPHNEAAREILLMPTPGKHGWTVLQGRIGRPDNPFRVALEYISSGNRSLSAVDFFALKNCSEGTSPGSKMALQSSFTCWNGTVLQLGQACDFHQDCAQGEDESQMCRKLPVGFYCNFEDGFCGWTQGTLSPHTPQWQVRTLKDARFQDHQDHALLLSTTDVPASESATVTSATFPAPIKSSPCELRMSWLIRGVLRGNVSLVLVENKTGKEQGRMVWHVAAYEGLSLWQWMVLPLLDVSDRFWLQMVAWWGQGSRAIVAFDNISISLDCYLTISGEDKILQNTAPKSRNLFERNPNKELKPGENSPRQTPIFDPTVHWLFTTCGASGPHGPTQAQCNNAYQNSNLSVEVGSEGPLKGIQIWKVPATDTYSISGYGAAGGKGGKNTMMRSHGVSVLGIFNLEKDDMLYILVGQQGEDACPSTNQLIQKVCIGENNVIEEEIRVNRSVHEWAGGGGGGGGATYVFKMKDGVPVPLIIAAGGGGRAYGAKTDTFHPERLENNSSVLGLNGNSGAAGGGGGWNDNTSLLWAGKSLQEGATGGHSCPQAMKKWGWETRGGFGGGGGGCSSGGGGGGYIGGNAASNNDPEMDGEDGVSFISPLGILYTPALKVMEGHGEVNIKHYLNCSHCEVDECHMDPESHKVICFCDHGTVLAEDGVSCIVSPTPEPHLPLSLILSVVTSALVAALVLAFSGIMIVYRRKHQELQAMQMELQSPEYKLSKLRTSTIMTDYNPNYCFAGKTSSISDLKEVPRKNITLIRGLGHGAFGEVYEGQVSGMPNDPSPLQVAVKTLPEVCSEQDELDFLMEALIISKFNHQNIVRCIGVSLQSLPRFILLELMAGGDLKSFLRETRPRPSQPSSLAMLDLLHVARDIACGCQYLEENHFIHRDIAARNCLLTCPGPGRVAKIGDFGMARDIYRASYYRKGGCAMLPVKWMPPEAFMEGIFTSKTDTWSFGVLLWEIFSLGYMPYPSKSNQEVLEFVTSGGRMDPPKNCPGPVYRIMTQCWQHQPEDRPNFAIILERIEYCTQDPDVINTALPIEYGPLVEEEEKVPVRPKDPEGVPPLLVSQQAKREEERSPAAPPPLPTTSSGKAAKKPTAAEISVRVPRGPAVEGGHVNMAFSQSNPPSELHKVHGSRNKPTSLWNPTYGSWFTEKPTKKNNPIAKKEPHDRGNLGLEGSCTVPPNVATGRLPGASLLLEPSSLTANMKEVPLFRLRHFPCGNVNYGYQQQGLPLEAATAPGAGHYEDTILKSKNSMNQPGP

[18] = molecular target: Serine/threonine-protein kinase PAK 5 (Homo sapiens) (UniProt Q9P286); conditions: at 1 µM
[19] = molecular target: PAS domain-containing serine/threonine-protein kinase (Homo sapiens) (UniProt Q96RG2); conditions: at 10 µM
PAS domain-containing serine/threonine-protein kinase (Homo sapiens), sequence (Q96RG2 whole entry, the tested form may be a part): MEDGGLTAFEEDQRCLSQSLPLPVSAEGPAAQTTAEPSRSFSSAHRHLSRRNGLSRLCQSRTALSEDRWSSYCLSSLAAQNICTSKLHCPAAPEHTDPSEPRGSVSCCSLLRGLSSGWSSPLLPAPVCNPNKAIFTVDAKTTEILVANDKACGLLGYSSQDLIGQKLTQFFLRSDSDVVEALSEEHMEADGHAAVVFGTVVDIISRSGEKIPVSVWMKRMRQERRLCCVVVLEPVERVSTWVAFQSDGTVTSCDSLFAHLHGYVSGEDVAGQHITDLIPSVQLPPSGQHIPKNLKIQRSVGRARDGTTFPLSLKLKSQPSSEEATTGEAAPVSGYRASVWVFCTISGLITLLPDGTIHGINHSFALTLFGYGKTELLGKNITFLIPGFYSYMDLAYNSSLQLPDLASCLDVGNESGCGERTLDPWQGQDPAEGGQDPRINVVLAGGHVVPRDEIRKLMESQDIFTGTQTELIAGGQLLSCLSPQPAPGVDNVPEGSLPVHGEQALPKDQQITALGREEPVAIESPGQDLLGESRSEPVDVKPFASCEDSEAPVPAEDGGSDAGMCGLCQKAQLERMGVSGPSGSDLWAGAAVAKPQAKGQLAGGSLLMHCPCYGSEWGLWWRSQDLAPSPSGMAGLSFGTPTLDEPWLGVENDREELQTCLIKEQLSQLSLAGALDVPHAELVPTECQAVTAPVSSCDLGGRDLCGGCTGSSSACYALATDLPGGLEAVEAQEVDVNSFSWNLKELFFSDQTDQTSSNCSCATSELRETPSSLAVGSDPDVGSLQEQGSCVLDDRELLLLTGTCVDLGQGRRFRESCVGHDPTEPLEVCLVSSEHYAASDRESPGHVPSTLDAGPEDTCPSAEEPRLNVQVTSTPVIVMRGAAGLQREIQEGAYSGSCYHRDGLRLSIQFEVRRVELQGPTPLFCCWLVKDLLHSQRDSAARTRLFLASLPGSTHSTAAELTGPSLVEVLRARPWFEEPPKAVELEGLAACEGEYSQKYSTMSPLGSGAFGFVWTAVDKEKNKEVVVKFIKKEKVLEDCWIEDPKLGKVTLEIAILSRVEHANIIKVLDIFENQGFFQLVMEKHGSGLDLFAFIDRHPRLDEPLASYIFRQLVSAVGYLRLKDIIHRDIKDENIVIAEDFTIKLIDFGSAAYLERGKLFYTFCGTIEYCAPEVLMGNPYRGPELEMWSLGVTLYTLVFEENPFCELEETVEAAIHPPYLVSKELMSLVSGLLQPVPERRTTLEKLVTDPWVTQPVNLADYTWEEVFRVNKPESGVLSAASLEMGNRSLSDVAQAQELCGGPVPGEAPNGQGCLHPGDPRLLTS

[20] = molecular target: Activated CDC42 kinase 1 (Homo sapiens) (UniProt Q07912); conditions: at 1 µM

SMILES	residual activity [1]	residual activity [2]	residual activity [3]	residual activity [4]	residual activity [5]	residual activity [6]	residual activity [7]	residual activity [8]	residual activity [9]	residual activity [10]	residual activity [11]	residual activity [12]	residual activity [13]	residual activity [14]	residual activity [15]	residual activity [16]	residual activity [17]	residual activity [18]	residual activity [19]	residual activity [20]
Cc1cc2ncc(-c3ccccc3)nc2cc1C	80%	52%	104% (inactive)	102%	106% (inactive)	101% (inactive)	105%	91%	97%	94%	104%	88%	92%	94%	77%	59%	82%	–	–	–
Oc1c2ccccc2c2c3c(cccc13)N=N2	55%	14%	107% (inactive)	101%	99% (inactive)	89% (inactive)	78%	71%	96%	86%	88%	45%	64%	91%	49%	12%	61%	99%	81%	50%
Cc1nc(-c2ccccc2)c(-c2ccncc2)o1	83%	56%	105% (inactive)	–	107% (inactive)	106% (inactive)	103%	48%	102%	101%	100%	104%	95%	109%	90%	64%	100%	106%	91%	74%
CN(C)CCCn1cc(C2=C(c3c[nH]c4ccccc34)C(=O)NC2=O)c2ccccc21	11%	2%	–	113%	117% (inactive)	121% (inactive)	127%	88%	115%	–	102%	75%	77%	–	78%	45%	–	88%	18%	112%
CC[n+]1c(/C=C/N(C)c2ccccc2)n(-c2ccccc2)c2ccc(-c3nc4ccccc4s3)cc21	130%	71%	108% (inactive)	88%	117% (inactive)	138% (inactive)	–	89%	109%	81%	103%	100%	119%	102%	96%	77%	88%	104%	43%	110%
N#CCCc1ccc2c(c1)-c1[nH]c3ccc([N+](=O)[O-])cc3c1CC(=O)N2	–	–	–	–	–	–	–	64%	62%	37%	13%	4%	7%	55%	16%	13%	73%	16%	52%	32%
Oc1n[nH]c2nnc(-c3c(-c4ccccc4)nn4ccccc34)cc12	106%	96%	103% (inactive)	110%	100% (inactive)	96% (inactive)	90%	86%	94%	99%	95%	92%	101%	98%	98%	14%	92%	101%	104%	29%
N#Cc1cnc2cnc(NCc3cccnc3)cc2c1Nc1ccc(F)c(Cl)c1	1%	-1%	–	–	–	–	93%	89%	103%	90%	65%	18%	5%	2%	2%	1%	90%	11%	63%	3%
Nc1nc(Nc2ccc(S(N)(=O)=O)cc2)nn1C(=S)Nc1c(F)cccc1F	14%	11%	89% (inactive)	44%	–	–	17%	3%	47%	7%	6%	0%	1%	14%	4%	0%	16%	9%	89%	9%
COc1cc2ncnc(N3CCN(C(=O)Nc4ccc(Oc5ccccc5)cc4)CC3)c2cc1OC	–	–	91% (inactive)	126%	97% (inactive)	113% (inactive)	88%	89%	110%	86%	94%	84%	122%	112%	–	54%	73%	91%	–	68%
Cn1nc2c3c(cccc31)C(=O)c1ccccc1-2	70%	62%	108% (inactive)	104%	107% (inactive)	86% (inactive)	–	87%	102%	98%	97%	87%	–	108%	–	31%	72%	86%	95%	61%
Cn1cnc2cc3c(Nc4cccc(Br)c4)ncnc3cc21	95%	71%	104% (inactive)	104%	100% (inactive)	103% (inactive)	93%	73%	93%	90%	100%	89%	90%	90%	106%	16%	85%	98%	77%	66%
c1ccc(-c2n[nH]c3c2oc2ccccc23)cc1	–	–	94% (inactive)	–	94% (inactive)	–	–	85%	–	–	95%	83%	86%	–	–	51%	84%	83%	77%	65%
O=C1Nc2ccc(Br)cc2/C1=C\c1cc2c([nH]1)CCCC2	84%	51%	104% (inactive)	102%	101% (inactive)	102% (inactive)	97%	97%	113%	100%	84%	77%	105%	–	–	50%	76%	–	98%	54%
c1ccc(-c2n[nH]cc2-c2ccnc3ccccc23)nc1	72%	58%	–	–	–	–	72%	27%	107%	88%	98%	90%	104%	–	–	50%	85%	92%	82%	77%
CC(=O)c1ccc(N2CCOCC2)cc1O	55%	46%	–	–	98% (inactive)	–	97%	83%	104%	97%	100%	90%	91%	95%	107%	73%	80%	97%	88%	94%
N#CC(C#N)=C(N)/C(C#N)=C/c1ccc(O)cc1	66%	77%	–	–	–	–	–	–	88%	97%	98%	91%	–	100%	87%	70%	88%	–	65%	84%
NC(=O)c1ccc2[nH]c(-c3ccc(Oc4ccc(Cl)cc4)cc3)nc2c1	92%	90%	117% (inactive)	113%	102% (inactive)	104% (inactive)	88%	59%	111%	82%	97%	92%	113%	110%	103%	61%	75%	99%	123%	77%
Cc1cc(Nc2nc(-c3ccccc3)nc3ccccc23)n[nH]1	46%	10%	105% (inactive)	105%	105% (inactive)	–	–	–	–	45%	9%	2%	3%	47%	7%	0%	70%	21%	121%	13%
Cc1cncc2cccc(S(=O)(=O)N3CCCN(C(=O)CN)C[C@H]3C)c12	–	–	88% (inactive)	–	88% (inactive)	98% (inactive)	90%	86%	–	82%	90%	85%	95%	88%	86%	21%	76%	86%	64%	69%
